AGP1-GFP MLPCN: yeast TOR pathway AGP1-GFP modulation. S. cerevisiae AGP1-GFP multiplex flow cytometry, 3 h; GFP as percent of DMSO wells. GFP response vs DMSO, % at 10 µM. 320,000 compounds, 0.02% hits. AID 2066;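 active means GFP response relative to DMSO above a set limit, near screen average plus 3 SD, cut at about 150% in these data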;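 further: median GFP channel fluorescence of the gated AGP1 strain per well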
MEP2-GFP yeast: modulators of TOR pathway MEP2-GFP in S. cerevisiae. S. cerevisiae MEP2-GFP strain, flow cytometry GFP, 3 h; 100% = DMSO control level. GFP response vs DMSO, % at 10 µM. 330,000 compounds, 0.51% hits;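 active means GFP response versus DMSO above a set limit, roughly screen mean plus 3 SD, cut at about 180% in these data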;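 further: median GFP fluorescence of the barcode-gated MEP2-GFP cells per well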
CIT2-GFP yeast: yeast TOR pathway CIT2-GFP modulation; S. cerevisiae CIT2-GFP strain, flow cytometry, 3 h; 100 means same as DMSO wells; GFP response vs DMSO, % at 10 µM; 320,000 compounds, 0.065% hits; AID 2029;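 active means GFP response relative to DMSO above a set limit, near the screen mean plus 3 SD, cut at about 150% in these data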;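 further: ratio of well median GFP fluorescence to mean of DMSO wells on the plate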
RPL19A-GFP yeast: modulators of TOR pathway RPL19A-GFP in S. cerevisiae; S. cerevisiae RPL19A-GFP strain, flow cytometry, 3 h; stronger effect = lower value; percent response vs DMSO, % at 10 µM; 330,000 compounds, 0.3% hits; AID 2025;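 active means percent response vs DMSO below 50%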;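 further: median channel GFP fluorescence of the barcoded RPL19A-GFP strain; lower means less RPL19A-GFP as with rapamycin TOR inhibition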
LAP4 TOR yeast: yeast TOR pathway LAP4-GFP modulation. S. cerevisiae LAP4-GFP multiplex, flow cytometry GFP, 3 h; median GFP as percent of DMSO wells. GFP response vs DMSO, % at 10 µM. 320,000 compounds, 0.34% hits. AID 2023;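 active means GFP response vs DMSO above a set limit, about the screen mean plus 3 SD, cut at about 150% in these data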
LAP4-GFP pick2: reconfirmed LAP4-GFP TOR pathway modulator in yeast; shares compounds with LAP4 TOR yeast; AID 2621; S. cerevisiae LAP4-GFP strain, flow cytometry GFP, 3 h; GFP response vs DMSO, % at 10 µM; 590 compounds, 20% hits;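 active means GFP signal as percent of the solvent control above about 150%, meaning raised reporter expression, limit read from the data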
MEP2 cherry2: second confirmation of modulators of TOR reporter MEP2-GFP in yeast | AID 2622 | shares compounds with LAP4 TOR yeast | 590 compounds, 10% hits | GFP response vs DMSO, % at 10 µM | S. cerevisiae MEP2-GFP strain, flow cytometry GFP, 3 h;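 active means GFP signal above 150% of the solvent control wells, that is a rise of more than half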;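 further: median channel GFP fluorescence of all gated yeast cells per well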
RPL19A-GFP pick2: second confirmation of modulators of TOR reporter RPL19A-GFP in yeast; shares compounds with LAP4 TOR yeast; 590 compounds, 3% hits; S. cerevisiae RPL19A-GFP strain, flow cytometry GFP, 3 h; stronger effect = lower value; 100% means same as DMSO wells; AID 2623; GFP response vs DMSO, % at 10 µM;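 active means under 65% GFP response relative to DMSO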;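 further: median GFP channel fluorescence per well over the all cells gate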
CIT2 GFP CP2: reconfirmed modulator of CIT2-GFP TOR reporter in yeast | 590 compounds, 8% hits | GFP response vs DMSO, % at 10 µM | AID 2624 | S. cerevisiae CIT2-GFP strain, flow cytometry GFP, 3 h; DMSO control wells read 100% | shares compounds with LAP4 TOR yeast;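 active means GFP response vs DMSO above about 150%, limit read from the data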;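 further: median green fluorescence per well over all gated yeast cells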
AGP1 GFP CP2: yeast AGP1-GFP TOR reporter modulation, second cherry pick. percent response vs DMSO, % at 10 µM. S. cerevisiae AGP1-GFP strain, flow cytometry GFP, 3 h. shares compounds with LAP4 TOR yeast. 590 tested, under 10 active;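 active means over 150 percent of DMSO response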;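 further: median GFP channel fluorescence over all cells without mother daughter split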
Yeast autofluor: compound is autofluorescent in yeast s288c cells | 610 tested, under 10 active | shares compounds with LAP4 TOR yeast | S. cerevisiae s288c, 520 nm autofluorescence, flow cytometry, 3 h; stronger effect = higher value; zero means same as solvent-only cells | AID 2757 | fluorescence change (kMESF span) at 33 µM;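 active means fluorescence span over the dose series, or activity score, above about 33, limit read from the data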
s288c autofl DR: TOR screen hit shows autofluorescence in yeast s288c. shares compounds with LAP4 TOR yeast. AID 488829. 110 tested, under 10 active. fluorescence change (span) at 33 µM. S. cerevisiae s288c parental, compound autofluorescence, flow cytometry, 3 h;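 active means fluorescence change span, or the activity score built from it, above 25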
TORC1 bypass gr: compounds blocking wildtype yeast growth but not TORC1 bypass cells | shares compounds with LAP4 TOR yeast | S. cerevisiae BY4741 spot growth rating, 48-72 h; stronger effect = lower value | growth rating (0-3) at 30 µM | 120 tested, under 10 active | AID 504456;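 active means growth rating at most 1 for wild type yeast while the TORC1 bypass strain still grows fully, rated 3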
A number is an active result. Most compounds without a hit are left out; they make up all but 0.93% or so of the library.

Oc1ccc(CNCC2COc3ccccc3O2)cc1 (stereo unspecified) was read as AGP1-GFP MLPCN inactive, MEP2-GFP yeast inactive, CIT2-GFP yeast inactive, RPL19A-GFP yeast inactive and LAP4 TOR yeast inactive.
Cc1cc(C)c(OCC(=O)Nc2nc(-c3ccccn3)cs2)c(C)c1 was read as AGP1-GFP MLPCN inactive, MEP2-GFP yeast inactive, CIT2-GFP yeast inactive, RPL19A-GFP yeast inactive, LAP4 TOR yeast 153 and Yeast autofluor inactive.
`C=CCNC(=O)c1ccc(Cn2c(=S)[nH]c3cc4c(cc3c2=O)OCO4)cc1` gave AGP1-GFP MLPCN inactive, MEP2-GFP yeast inactive, CIT2-GFP yeast inactive, RPL19A-GFP yeast inactive and LAP4 TOR yeast inactive.
For COC(=O)c1cn(C(=O)c2ccc(C)c(C)c2)c2ccccc12 the results were AGP1-GFP MLPCN inactive, MEP2-GFP yeast inactive, CIT2-GFP yeast inactive, RPL19A-GFP yeast inactive, LAP4 TOR yeast 150.9, LAP4-GFP pick2 inactive, MEP2 cherry2 inactive, RPL19A-GFP pick2 inactive, CIT2 GFP CP2 inactive and AGP1 GFP CP2 inactive.
CNc1nc(N)c([N+](=O)[O-])c(Nc2ccccc2)n1 was read as s288c autofl DR inactive and TORC1 bypass gr inactive.
`Nc1nc(NCCOCCO)nc(Nc2cccc(F)c2)c1[N+](=O)[O-]` gave AGP1-GFP MLPCN inactive, MEP2-GFP yeast inactive, CIT2-GFP yeast inactive, RPL19A-GFP yeast inactive and LAP4 TOR yeast inactive.
For Cc1[nH][nH]c(=O)c1C(c1ccccc1[N+](=O)[O-])C(C#N)C#N (stereo unspecified) the results were AGP1-GFP MLPCN inactive, MEP2-GFP yeast inactive, CIT2-GFP yeast inactive, RPL19A-GFP yeast inactive and LAP4 TOR yeast inactive.
`COc1ccc(OCCCC(=O)Nc2nc(-c3ccccn3)cs2)cc1` gave AGP1-GFP MLPCN inactive, MEP2-GFP yeast inactive, CIT2-GFP yeast inactive, RPL19A-GFP yeast inactive and LAP4 TOR yeast inactive.
Screening Oc1ccc(N=Nc2ccccc2)o1 returned AGP1-GFP MLPCN inactive, MEP2-GFP yeast inactive, CIT2-GFP yeast inactive, RPL19A-GFP yeast inactive, LAP4 TOR yeast 165 and Yeast autofluor inactive.
`CNc1nc(N)c([N+](=O)[O-])c(Nc2ccc(Cl)cc2)n1` gave s288c autofl DR inactive and TORC1 bypass gr inactive.
`COc1ccc(S(N)(=O)=O)cc1C(=O)OCCCOc1ccc(F)cc1` gave AGP1-GFP MLPCN inactive, MEP2-GFP yeast inactive, CIT2-GFP yeast inactive, RPL19A-GFP yeast inactive and LAP4 TOR yeast inactive.
COc1ccc(C(=O)NC(=S)NNC(=O)c2cccc(C)c2)cc1 was read as AGP1-GFP MLPCN inactive, MEP2-GFP yeast inactive, CIT2-GFP yeast inactive, RPL19A-GFP yeast inactive and LAP4 TOR yeast inactive.
Screening COc1cccc(/C=c2\sc3nc(-c4cccs4)nn3c2=O)c1OC returned AGP1-GFP MLPCN inactive, MEP2-GFP yeast inactive, CIT2-GFP yeast inactive, RPL19A-GFP yeast inactive and LAP4 TOR yeast inactive.
COCCCNC(=O)c1cc2c(=O)n3cccc(C)c3nc2n(C(C)C)c1=N was read as AGP1-GFP MLPCN inactive, MEP2-GFP yeast inactive, CIT2-GFP yeast inactive, RPL19A-GFP yeast inactive, LAP4 TOR yeast inactive, LAP4-GFP pick2 inactive, MEP2 cherry2 inactive, RPL19A-GFP pick2 inactive, CIT2 GFP CP2 inactive and AGP1 GFP CP2 inactive.
Screening CCN(CC)c1ccc(C(=O)O)cc1 returned AGP1-GFP MLPCN inactive, MEP2-GFP yeast inactive, CIT2-GFP yeast inactive, RPL19A-GFP yeast inactive and LAP4 TOR yeast inactive.
Screening O=C(NC(=S)NNC(=O)[C@H]1C[C@@H]1c1ccccc1)c1cccc(F)c1 returned AGP1-GFP MLPCN inactive, MEP2-GFP yeast inactive, CIT2-GFP yeast inactive, RPL19A-GFP yeast inactive, LAP4 TOR yeast 153.1 and Yeast autofluor inactive.
For O=C1N(c2ccccc2C(F)(F)F)O[C@]1(c1ccccc1)C1CCCCC1 the results were AGP1-GFP MLPCN inactive, MEP2-GFP yeast inactive, CIT2-GFP yeast inactive, RPL19A-GFP yeast inactive, LAP4 TOR yeast inactive, LAP4-GFP pick2 inactive, MEP2 cherry2 inactive, RPL19A-GFP pick2 inactive, CIT2 GFP CP2 inactive, AGP1 GFP CP2 inactive and Yeast autofluor inactive.
`CC(C)[C@]1(c2ccccc2)ON(c2ccccc2C(F)(F)F)C1=O` gave AGP1-GFP MLPCN inactive, MEP2-GFP yeast inactive, CIT2-GFP yeast inactive, RPL19A-GFP yeast inactive, LAP4 TOR yeast inactive, LAP4-GFP pick2 inactive, MEP2 cherry2 inactive, RPL19A-GFP pick2 inactive, CIT2 GFP CP2 inactive, AGP1 GFP CP2 inactive and Yeast autofluor inactive.
